# Calls of active or inactive are those of the source. How the source made its calls: active means hit-call score of the fitted dose curve at least 0.9, where 1 is the maximum; inactive means score below 0.9.
# Assay: ATG_E_Box_CIS: Attagene CIS-FACTORIAL HepG2 Assay for human Enhancer Box (E-box) (AID 2282936)
# Conditions: HepG2 E-box cis-reporter transcription, actives raise or lower the signal
# Experimental: ATG_CIS is a cell-based, multiplexed-readout assay that uses HepG2, a human liver cell line, with measurements taken at 24 hours after chemical dosing in a 24-well plate.ATG_E_Box_CIS is one of 52 assay component(s) measured or calculated from the ATG_CIS assay. It is designed to make measurements of mRNA induction, a form of inducible reporter, as detected with fluorescence intensity signals by Reverse transcription polymerase chain reaction (RT-PCR) and Capillary electrophoresis technology.Data from the assay component ATG_E_Box_CIS was analyzed into 1 assay endpoint. This assay endpoint, ATG_E_Box_CIS, was analyzed with bidirectional fitting relative to DMSO as the negative control and baseline of activity. Using a type of inducible reporter, measures of mRNA for gain or loss-of-signal activity can be used to understand the reporter gene at the transcription factor-level as they relate to the gene USF1. Furthermore, this assay endpoint can be referred to as a primary readout, because this assay has produced multiple assay endpoints where this one serves a reporter gene function. To generalize the intended target to other relatable targets, this assay endpoint is annotated to the dna binding intended target family, where the subfamily is basic helix-loop-helix protein.
# Human liver HepG2 cells are transiently transfected with multiple reporter transcription units (MRTUs) in 6-well plates using FuGene 6 reagent (Roche; 3 ml FuGene/1 mg DNA). The MRTU constructs are regulated by a cis-regulating element (promoter). […] A major difference between the CIS and TRANS system is that in CIS activities of endogenous TFs are measured, whereas the TRANS assay evaluates changes in activities of exogenous, chimeric NR-Gal4 proteins. […] At the end of 24 hour incubation, total RNA was isolated using TriZol reagent (Invitrogen). The isolated RNA is then reverse-transcribed using oligo(dT) primer and Mo-MLV reverse transcriptase (Invitrogen) with DNAse I (Ambion) treatment for 30 min. The one-tenth of the produced cDNA was amplified by PCR using Taq DNA polymerase (Invitrogen) and two reporter sequence-specific primers. The PCR products were fluorescently labeled by primer extension with 6-arboxyfluorescein (6-FAM) 5'-labeled reporter sequence-specific primer (2 min at 95 C, 20 s at 68 C and 10 min at 72 C) and these products were digested with 5U of HpaI (New England Biolabs) for 2h at 37 C. The fragments were purified using Qiaquick PCR columns (Qiagen), analyzed on an ABI 3130xL genetic analyzer (Applied Biosystems) with peak positions identified by using a set of X-rhodamine (ROX)-labeled MapMarker1000 molecular weight standards (BioVentures). The raw capillary electrophoresis data was processed using Attagraph software (Attagene).
SMILES,AC50,outcome
COC(=O)C1=C(C)NC(C)=C(C(=O)OCCN(C)Cc2ccccc2)C1c1cccc([N+](=O)[O-])c1 (stereo not given),19.4 µM (active),
CCN(CC)c1ccc(C(=C2C=CC(=[N+](CC)CC)C=C2)c2ccc(S(=O)(=O)O)cc2S(=O)(=O)[O-])cc1,,inactive
CC(CN1c2ccccc2Sc2ccccc21)N(C)C (stereo not given),55.5 µM (active),
CCCCCCCCCCCCN(CCCCCCCCCCCC)CCCCCCCCCCCC,,inactive
O=CCCc1ccccc1,,inactive
CC(C)(C)C(=O)c1ccccc1,,inactive
CC(C)C(C)(C)C(C)(C)C(C)(C)S,,inactive
O=C1CCc2ccccc2O1,,inactive
CC(CCO)CCCC(C)(C)O (stereo not given),,inactive
COc1nc(C)nc(N)n1,,inactive
Nc1ccc(S(N)(=O)=O)cc1,,inactive
O=C(Oc1ccccc1)c1ccc(O)cc1,,inactive
C=C(C)C(=O)OCCOC(=O)CC(C)=O,,inactive
COc1c(Cl)c(Cl)c(Cl)c(Cl)c1Cl,,inactive
Cc1ccc2ccccc2n1,,inactive
CCCCCCCCCCCCOCCO,50.6 µM (active),
CCCCCCCCCCCCCCCC(=O)OC[C@H](O)[C@H]1OC(=O)C(O)=C1O,,inactive
CCCCCCCCCCCCN,,inactive
O=C(O)CN(CCN(CC(=O)O)CC(=O)O)CCN(CC(=O)O)CC(=O)O,,inactive
CCCCCNCCCCC,,inactive

SMILES,AC50,outcome
O=C(O)CCCCC1CCSS1 (stereo not given),,inactive
CCCCC[Si](OCC)(OCC)OCC,,inactive
O=C(O)c1cn(C2CC2)c2cc(N3CCNCC3)c(F)cc2c1=O,,inactive
FC1(F)C(F)(F)C(F)(F)C2(F)C(F)(C1(F)F)C(F)(F)C(F)(F)C1(F)C(F)(F)C(F)(F)C(F)(F)C(F)(F)C12F (stereo not given),,inactive
CCCCC/C=C/C=C/C=O,,inactive
CSc1nc(NC2CC2)nc(NC(C)(C)C)n1,,inactive
CCN(CC)c1ccc2c(-c3ccccc3C(=O)O)c3ccc(=[N+](CC)CC)cc-3oc2c1,,inactive
NC(=O)Nc1ccc(Cl)cc1,,inactive
CCCCc1ccc(N)cc1,,inactive
O=[N+]([O-])c1ccc(Nc2ccc(Nc3ccccc3)c(S(=O)(=O)O)c2)c([N+](=O)[O-])c1,,inactive
CCCCNC(=O)NS(=O)(=O)c1ccc(N)cc1,,inactive
Cc1ccc2n[nH]nc2c1,,inactive
CCCCCOC(=O)CCC,,inactive
CCCCCCCCCCC(CO)CCCCCCCC (stereo not given),,inactive
Cc1ccc(C(=O)c2cc(O)c(O)c([N+](=O)[O-])c2)cc1,27 µM (active),
CC(=O)OCCC(C)CC(C)(C)C (stereo not given),,inactive
CCCc1ccccc1O,,inactive
Cc1ccc(Nc2ccc(O)c3c2C(=O)c2ccccc2C3=O)cc1,20.3 µM (active),
O=C(O)COCCN1CCN(C(c2ccccc2)c2ccc(Cl)cc2)CC1 (stereo not given),,inactive
O=C1NC(=O)c2ccccc21,,inactive

# From PubChem BioAssay (EPA / NIEHS)
